This passage reports Potency and outcome results from PubChem BioAssay (Tox21).

Values joined by “and” are separate entries in the source; they are usually repeats but may differ in a detail not shown here. Identical values can stand only once. Inconclusive results are not listed. Where a structure was tested more than once in an assay, its records may differ in their call. Active and inactive are the calls of the source. Unless noted, calls follow the shape of the dose curve; as a rule, active = well fitted curve in the direction sought with a large enough effect in the repeat runs; inconclusive = weak or mixed curves; inactive = no such curve, though single readings can be large; an effect the other way counts as inactive or inconclusive.

A short description of assay [1]: qHTS assay to identify aromatase inhibitors - cell viability counter screen (AID 743084).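 Also: cells stimulated with testosterone during compound exposure; nearly all actives have a fitted effect of over 55% in size.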 Also: potency is read from the fitted curve at half-maximal effect. For orientation: In qHTS, concentration-response curves come from the screen itself.
Assay [2] concerns the target Aryl hydrocarbon receptor (Homo sapiens) (UniProt P35869). The assay is described as follows: qHTS assay to identify small molecule that activate the aryl hydrocarbon receptor (AhR) signaling pathway (AID 743085).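 Also: HG2L7.5c1 human HepG2 liver cells with stably integrated DRE-driven firefly reporter; series mostly up to about 70 µM; nearly all actives have a fitted effect of over 15% in size.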 The gist of the method: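 24 h compound exposure, 37C, HepG2-derived HG2L7.5c1 cells with DRE-responsive luciferase. Readouts: fluorescence viability, then luminescence at room temperature after 30 min.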

Assay [3] can be described thus: qHTS assay to identify small molecule that activate the aryl hydrocarbon receptor (AhR) signaling pathway - cell viability counter screen (AID 743086).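 Also: HepG2 liver cells carrying the AhR DRE luciferase reporter; series mostly up to about 70 µM; nearly all actives have a fitted effect of over 45% in size.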 The method in brief:
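HepG2-AhR-luc (HG2L7.5c1) cells, 4000/well, were preincubated 5 h at 37C, exposed to compound in qHTS format for 24 hr at 37C, then given CellTiter-Fluor for 30 min; viability was read as fluorescence in the reporter wells.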

Assay [4] has as its target Peroxisome proliferator-activated receptor gamma (Homo sapiens) (UniProt P37231). Kind of assay: qHTS assay to identify small molecule agonists of the peroxisome proliferator-activated receptor gamma (PPARg) signaling pathway (AID 743094; active = well fitted activation curve with a large enough effect in the signal ratio in the repeat runs, not every such curve was filed as active; the % refers to the signal ratio). The method in brief: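 Fluorescence-based beta-lactamase readout in HEK293H PPARg UAS-bla cells after 17 h compound exposure (37C) and 1 h B/G FRET substrate incubation at room temperature.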

For assay [5] the target is unchanged. The assay is described as follows: qHTS assay to identify small molecule antagonists of the peroxisome proliferator-activated receptor gamma (PPARg) signaling pathway (AID 743191; calls by dose curve; also: series mostly up to about 63 µM; nearly all actives have a fitted effect of over 30% in size). The gist of the method: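 GeneBLAzer PPARg UAS-bla HEK293H cells carrying a UAS-driven beta-lactamase reporter were plated at 3000 cells/well, preincubated 5 h at 37C, then given compound for 17 h at 37C; LiveBLAzer B/G FRET substrate was read after 1 h at room temperature.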

A short description of assay [6]: qHTS assay for small molecule agonists of the antioxidant response element (ARE) signaling pathway (AID 743202; active = well fitted activation curve with a large enough effect in the signal ratio in the repeat runs, not every such curve was filed as active; the % refers to the signal ratio; also: potency is read from the fitted curve at half-maximal effect). The method in brief: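 Following a 16 h, 37 C exposure of reporter HepG2 cells (ARE-driven beta-lactamase, 2,000 cells/well) to compounds, FRET substrate was applied for 2 h at room temperature and fluorescence intensity recorded.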
Assay [7] in a line: qHTS assay for small molecule agonists of the antioxidant response element (ARE) signaling pathway - cell viability counter screen (AID 743203; calls by dose curve; also: nearly all actives have a fitted effect of over 55% in size). The method in brief: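 Parallel cytotoxicity read-out for the ARE-bla screen: HepG2 reporter cells, 16 hrs with compounds, then CellTiter-Glo luminescence.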
Assay [8] in a line: qHTS assay for small molecule activators of the heat shock response signaling pathway - cell viability counter screen (AID 743209). Also: nearly all actives have a fitted effect of over 50% in size. The method in brief: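 To flag cytotoxic compounds, HSE-bla HeLa cells plated at 1500 cells/well were dosed for 5 h at 37 C, followed by the reporter FRET read and then CellTiter-Glo, with luminescence recorded 30 min after reagent addition.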
Assay [9] is described as follows: qHTS assay for small molecule activators of the heat shock response signaling pathway (AID 743210; active = well fitted activation curve with a large enough effect in the signal ratio in the repeat runs, with a control signal flat, not every such curve was filed as active; the % refers to the signal ratio; also: series mostly up to about 63 µM). The method in brief: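 Heat shock element–beta-lactamase HeLa reporter cells; qHTS with compounds for 5 h at 37 C; detection by FRET substrate fluorescence after 2.5 h at RT.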
Assay [10] in a line: qHTS assay to identify small molecule agonists of the peroxisome proliferator-activated receptor delta (PPARd) signaling pathway - cell viability counter screen (AID 743211). Also: nearly all actives have a fitted effect of over 55% in size. The gist of the method: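 Luminescent ATP viability assay (CellTiter-Glo, 30 min RT) in UAS-bla HEK293H cells carrying the PPAR delta reporter construct, 3000 cells/well, after a 17 h compound treatment at 37 C.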

In assay [11] the target is Peroxisome proliferator-activated receptor delta (Homo sapiens) (UniProt Q03181). The assay is described as follows: qHTS assay to identify small molecule agonists of the peroxisome proliferator-activated receptor delta (PPARd) signaling pathway (AID 743212; calls by dose curve). The gist of the method: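 Beta-lactamase reporter read by fluorescence (LiveBLAzer B/G FRET, 2 h, room temperature). Test agents, in DMSO, incubated at 37 C with PPARd-bla HEK293H cells.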

The nature of assay [12]: qHTS assay to identify small molecule antagonists of the peroxisome proliferator-activated receptor delta (PPARd) signaling pathway - cell viability counter screen (AID 743213). Also: nearly all actives have a fitted effect of over 50% in size. The gist of the method:
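CellTiter-Glo was added to PPARd-bla HEK293H wells following 17 h compound treatment in the presence of 300 nM L165041. Luminescence was recorded after 30 min at room temperature.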

Assay [13] concerns the target Peroxisome proliferator-activated receptor delta (Homo sapiens) (UniProt Q03181). The assay is described as follows: qHTS assay to identify small molecule antagonists of the peroxisome proliferator-activated receptor delta (PPARd) signaling pathway (AID 743215; active = well fitted inhibition curve with a large enough effect in the signal ratio in the repeat runs, not every such curve was filed as active; the % refers to the signal ratio;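 also: cells stimulated with agonist L165041 at 300 nM final during compound exposure; series mostly up to about 62 µM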). The gist of the method: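 Screen format: qHTS, antagonist mode. HEK293H PPARd-bla cells received compound and 300 nM L165041 (final), 17 h, 37 C. Beta-lactamase detected via FRET substrate fluorescence, 2 h, room temperature.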

Assay [14] in a line: qHTS assay to identify small molecule agonists of the farnesoid-X-receptor (FXR) signaling pathway - cell viability counter screen (AID 743218). Also: nearly all actives have a fitted effect of over 45% in size. The method in brief: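 Same-well cytotoxicity check on FXR-UAS-bla HEK 293T cells: 5 h attachment, 16 h compound at 37 C, CellTiter-Glo luminescence read at room temperature after 30 min.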
Assay [15] can be described thus: qHTS assay to identify small molecule antagonists of the farnesoid-X-receptor (FXR) signaling pathway - cell viability counter screen (AID 743221; active = well fitted cell-killing curve with a large enough effect in the repeat runs, not every such curve was filed as active; also: nearly all actives have a fitted effect of over 50% in size). The method in brief: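 In GeneBLAzer FXR-UAS-bla HEK 293T cells stimulated with 50 uM chenodeoxycholic acid (final), compounds acted for 16 h at 37 C. Viability was assessed afterwards by CellTiter-Glo luminescence.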

For assay [16], the target named is Vitamin D3 receptor (Homo sapiens) (UniProt P11473). The assay is described as follows: qHTS assay to identify small molecule agonists of the vitamin D receptor (VDR) signaling pathway (AID 743222; calls by dose curve). The gist of the method:
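Using LiveBLAzer B/G FRET detection, agonism was scored in VDR-bla cells exposed overnight (16 h, 37C) to DMSO-dissolved compounds; substrate incubation was 2 h at room temperature.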

Assay [17] shares this target. The assay is described as follows: qHTS assay to identify small molecule antagonists of the vitamin D receptor (VDR) signaling pathway (AID 743223; active = well fitted inhibition curve with a large enough effect in the signal ratio in the repeat runs, not every such curve was filed as active; the % refers to the signal ratio). The gist of the method:
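Agonist 1alpha,25-dihydroxyvitamin D3 (3 nM in well) was added with each compound to VDR-bla cells preincubated 4 h. Cells stood 16 h at 37C, then FRET substrate 2 h at room temperature; fluorescence intensity recorded.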

Assay [18] addresses Bile acid receptor (Homo sapiens) (UniProt Q96RI1). Kind of assay: qHTS assay to identify small molecule antagonists of the farnesoid-X-receptor (FXR) signaling pathway (AID 743217; active = well fitted inhibition curve with a large enough effect in the signal ratio in the repeat runs, not every such curve was filed as active; the % refers to the signal ratio). The gist of the method: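 Quantitative HTS, beta-lactamase reporter format: FXR-UAS-bla HEK 293T cells co-treated 16 h at 37 °C with compounds and 50 uM final chenodeoxycholic acid, then read by B/G FRET fluorescence.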

Assay [19] shares this target. Kind of assay: qHTS assay to identify small molecule agonists of the farnesoid-X-receptor (FXR) signaling pathway (AID 743220; active = well fitted activation curve with a large enough effect in the signal ratio in the repeat runs, not every such curve was filed as active; the % refers to the signal ratio). The method in brief: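 FXR-UAS-bla HEK 293T cells carrying a UAS-driven beta-lactamase reporter were plated for 5 h at 37C/5% CO2, then exposed to DMSO-dissolved Tox21 10K compounds for 16 h at 37C. A LiveBLAzer B/G FRET substrate was loaded for 2 h at room temperature before fluorescence reading.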

Assay [20] can be described thus: qHTS assay to identify small molecule antagonists of the peroxisome proliferator-activated receptor gamma (PPARg) signaling pathway - cell viability counter screen (AID 743194). Also: nearly all actives have a fitted effect of over 55% in size. The gist of the method:
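PPARg-UAS-bla HEK293H cells were plated, rested 5 h at 37 C, then treated with compounds plus rosiglitazone (50 nM final) for 17 h at 37 C; viability was then read by CellTiter-Glo luminescence after 30 min at room temperature.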

Sequence of Peroxisome proliferator-activated receptor gamma (Homo sapiens) (P37231 whole entry, looked up): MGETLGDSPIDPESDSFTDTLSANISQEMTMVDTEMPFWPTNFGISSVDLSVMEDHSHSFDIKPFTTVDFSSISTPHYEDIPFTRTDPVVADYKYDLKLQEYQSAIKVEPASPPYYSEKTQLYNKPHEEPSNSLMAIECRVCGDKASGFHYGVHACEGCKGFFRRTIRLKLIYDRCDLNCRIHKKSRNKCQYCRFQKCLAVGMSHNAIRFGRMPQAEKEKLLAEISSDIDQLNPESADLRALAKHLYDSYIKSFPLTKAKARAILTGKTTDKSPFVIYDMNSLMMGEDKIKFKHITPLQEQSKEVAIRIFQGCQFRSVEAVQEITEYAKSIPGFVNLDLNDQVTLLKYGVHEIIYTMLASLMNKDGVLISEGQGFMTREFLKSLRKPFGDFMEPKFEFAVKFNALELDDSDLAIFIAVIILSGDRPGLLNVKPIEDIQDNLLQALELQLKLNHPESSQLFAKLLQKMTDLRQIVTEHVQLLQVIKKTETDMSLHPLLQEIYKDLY
Sequence of Bile acid receptor (Homo sapiens) (Q96RI1 whole entry, looked up): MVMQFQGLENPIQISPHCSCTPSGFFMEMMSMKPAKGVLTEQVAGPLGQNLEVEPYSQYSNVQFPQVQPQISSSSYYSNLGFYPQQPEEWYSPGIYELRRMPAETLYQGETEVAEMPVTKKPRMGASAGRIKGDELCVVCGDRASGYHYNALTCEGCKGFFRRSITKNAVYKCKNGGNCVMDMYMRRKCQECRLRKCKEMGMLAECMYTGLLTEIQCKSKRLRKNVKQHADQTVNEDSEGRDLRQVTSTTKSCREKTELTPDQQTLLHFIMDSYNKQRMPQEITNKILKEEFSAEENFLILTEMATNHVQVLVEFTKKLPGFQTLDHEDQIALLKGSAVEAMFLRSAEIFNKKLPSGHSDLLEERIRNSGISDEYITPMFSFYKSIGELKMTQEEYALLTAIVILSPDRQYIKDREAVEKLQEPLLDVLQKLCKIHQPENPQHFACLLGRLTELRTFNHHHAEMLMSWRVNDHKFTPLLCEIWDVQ
Sequence of Aryl hydrocarbon receptor (Homo sapiens) (P35869 whole entry, looked up): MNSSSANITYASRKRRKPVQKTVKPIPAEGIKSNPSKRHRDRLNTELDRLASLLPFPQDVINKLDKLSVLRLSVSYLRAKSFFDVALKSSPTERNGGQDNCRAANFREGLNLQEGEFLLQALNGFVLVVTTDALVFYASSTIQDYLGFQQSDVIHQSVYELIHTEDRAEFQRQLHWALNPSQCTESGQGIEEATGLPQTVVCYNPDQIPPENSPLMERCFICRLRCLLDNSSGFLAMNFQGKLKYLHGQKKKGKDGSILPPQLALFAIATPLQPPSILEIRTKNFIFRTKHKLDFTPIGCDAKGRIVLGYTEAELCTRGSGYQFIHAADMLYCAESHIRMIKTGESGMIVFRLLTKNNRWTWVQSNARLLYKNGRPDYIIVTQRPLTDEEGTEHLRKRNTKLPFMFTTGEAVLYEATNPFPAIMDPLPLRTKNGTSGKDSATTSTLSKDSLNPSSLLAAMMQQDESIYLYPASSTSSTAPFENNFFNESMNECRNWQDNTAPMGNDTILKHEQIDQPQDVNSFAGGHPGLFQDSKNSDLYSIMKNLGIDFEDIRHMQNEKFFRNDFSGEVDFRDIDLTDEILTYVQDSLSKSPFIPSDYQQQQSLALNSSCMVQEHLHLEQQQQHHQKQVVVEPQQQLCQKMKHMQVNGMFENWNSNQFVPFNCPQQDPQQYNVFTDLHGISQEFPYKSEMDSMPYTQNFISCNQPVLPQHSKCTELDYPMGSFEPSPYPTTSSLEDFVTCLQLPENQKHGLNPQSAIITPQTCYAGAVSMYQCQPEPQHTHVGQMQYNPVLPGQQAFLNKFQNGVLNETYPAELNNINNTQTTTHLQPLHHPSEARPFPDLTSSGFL
Sequence of Peroxisome proliferator-activated receptor delta (Homo sapiens) (Q03181 whole entry, looked up): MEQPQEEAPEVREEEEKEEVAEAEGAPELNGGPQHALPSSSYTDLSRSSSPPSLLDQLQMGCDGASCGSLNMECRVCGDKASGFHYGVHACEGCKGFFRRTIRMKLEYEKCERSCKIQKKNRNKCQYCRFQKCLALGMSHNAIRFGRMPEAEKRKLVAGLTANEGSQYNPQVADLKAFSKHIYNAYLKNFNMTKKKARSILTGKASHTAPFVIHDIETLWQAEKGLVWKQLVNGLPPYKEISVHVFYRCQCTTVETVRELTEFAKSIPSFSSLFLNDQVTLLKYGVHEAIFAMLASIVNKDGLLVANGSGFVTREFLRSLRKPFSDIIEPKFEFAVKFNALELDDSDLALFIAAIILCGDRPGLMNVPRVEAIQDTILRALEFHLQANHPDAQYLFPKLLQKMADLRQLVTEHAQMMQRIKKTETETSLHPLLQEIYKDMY
Sequence of Vitamin D3 receptor (Homo sapiens) (P11473 whole entry, looked up): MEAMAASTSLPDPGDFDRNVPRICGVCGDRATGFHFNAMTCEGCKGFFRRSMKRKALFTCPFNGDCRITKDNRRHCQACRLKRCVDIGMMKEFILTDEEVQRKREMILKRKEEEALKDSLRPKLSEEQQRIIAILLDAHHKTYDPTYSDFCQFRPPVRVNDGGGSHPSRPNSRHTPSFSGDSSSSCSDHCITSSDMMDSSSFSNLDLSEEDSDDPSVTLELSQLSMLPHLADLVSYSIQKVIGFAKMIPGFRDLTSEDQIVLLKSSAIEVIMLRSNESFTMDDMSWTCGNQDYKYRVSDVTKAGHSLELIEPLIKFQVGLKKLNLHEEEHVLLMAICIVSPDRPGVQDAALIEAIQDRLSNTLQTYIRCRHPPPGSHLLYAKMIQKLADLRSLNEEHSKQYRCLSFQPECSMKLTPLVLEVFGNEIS

Regarding `O=[N+]([O-])c1cccc(Cl)c1`, the Potency entry in [1], in assay [2], in assay [3], in [5], in assay [6] and in assay [7] was “inactive” in each case. The Potency entry in assay [8], in assay [10], in assay [12], in assay [14], in [15] and in [16] was “inactive” in each case. In assay [17], the Potency result was “inactive”. The result in [4], in assay [9], in [11] and in assay [13] was inactive.

Consider `OCC1CCCO1` (centres undefined), for which the Potency entry in assay [1], in assay [2], in [3], in assay [5], in assay [6] and in assay [7] was “inactive” in each case. Moreover, the Potency result in assay [8], in [10], in assay [12], in [14], in [15] and in assay [16] was “inactive” throughout. Moreover, the Potency result in assay [17] was “inactive”. Also, the compound was called inactive in [4], in [9], in assay [11], in assay [13], in assay [18] and in [19].

For the compound `CC(C)(CO)COC(=O)C(C)(C)CO`, the Potency result in assay [1], in assay [2], in assay [3], in [5], in [6] and in [7] was “inactive” in each case. The Potency result in assay [8], in [10], in assay [12], in assay [14], in [15] and in [16] was “inactive” in each case. For the same compound, the Potency result in assay [17] was “inactive”. In addition, the compound was classed as inactive in [4], in [9], in assay [11], in assay [13], in assay [18] and in assay [19].

For the compound `CC1=C(/C=C/C(C)=C/C=C/C(C)=C/CO)C(C)(C)CCC1`, the Potency result is “inactive and 72.3 µM (active)” in assay [1]; 61.9 µM (active) and 57.4 µM (active) in [6]. Besides, the Potency entry in assay [2], in assay [3], in assay [20], in [7], in assay [8] and in assay [12] was “inactive” throughout. For the same compound, the Potency entry in [14], in assay [15] and in assay [17] was “inactive” throughout. Also, the call in [4] and in assay [13] was inactive.

As to `COC(=O)c1ccccc1O`, the Potency entry in [1], in [2], in assay [3], in [20], in assay [6] and in assay [7] was “inactive” in each case. Further, the Potency entry in [8], in [10], in assay [12], in assay [14], in [15] and in [16] was “inactive” in each case. The Potency entry in [17] is “inactive”. In addition, the result in assay [11] and in assay [13] was inactive.

`CC(=O)CCc1ccccc1`: the Potency result in assay [1], in assay [3], in assay [5], in assay [6], in assay [7] and in assay [8] was “inactive” throughout. Besides, the Potency entry in [10], in assay [12], in assay [14], in assay [15], in assay [16] and in [17] was “inactive” each time. For the same compound, the compound was called inactive in [4] and in assay [9].

For `CC(C)(C)C1CCC(O)CC1` (centres undefined), the Potency result in assay [1], in assay [3], in assay [5], in assay [20], in assay [6] and in [7] was “inactive” throughout. Further, the Potency result in [8], in assay [10], in assay [12], in [14], in assay [15] and in [16] was “inactive” in each case. In assay [17], the Potency entry is “inactive”. Also, the compound was classed as inactive in assay [4], in [9], in [11] and in assay [13].
